Here are results for 40 compounds from PubChem BioAssay (NCATS).

Several values for one entry are separate records, joined by “and”; a condition that tells them apart may be missing. Equal values may be shown once. Records with an inconclusive call do not appear. Unmarked numbers belong to inactive results. Activity calls are given as the source filed them. The call rests on the fitted dose curve; in most records, active means well fitted activation curve with a large enough effect; inconclusive means small, poorly fitted or top-dose-only effect; inactive means no such curve, though single readings can be large or run the other way.
Potency means the concentration at half of the fitted maximal effect.

Cellular tumor antigen p53 (Homo sapiens), sequence (P04637 whole entry, looked up): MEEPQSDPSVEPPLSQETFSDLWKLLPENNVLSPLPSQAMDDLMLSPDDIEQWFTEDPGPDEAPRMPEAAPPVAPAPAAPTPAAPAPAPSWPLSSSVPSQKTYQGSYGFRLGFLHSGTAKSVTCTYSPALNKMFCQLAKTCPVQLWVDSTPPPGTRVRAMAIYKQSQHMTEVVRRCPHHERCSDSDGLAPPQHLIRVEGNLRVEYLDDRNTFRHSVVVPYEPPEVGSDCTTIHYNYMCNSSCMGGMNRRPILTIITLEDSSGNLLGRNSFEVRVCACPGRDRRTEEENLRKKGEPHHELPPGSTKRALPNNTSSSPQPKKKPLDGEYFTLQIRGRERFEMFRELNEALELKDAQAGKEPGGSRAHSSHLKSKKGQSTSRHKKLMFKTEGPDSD

The experiment concerns the target Cellular tumor antigen p53 (Homo sapiens) (UniProt P04637). Nature of the experiment: Primary qHTS for small molecule compounds that upregulate eGFP-tagged delta133p53alpha (in N-terminal) cells. (AID 2060322). Further: nearly all actives have a fitted effect of over 75% in size.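 On activation: cells pre-induced with doxycycline then dosed without doxycycline; series mostly up to about 56 µM; 0% = DMSO vehicle and 100% = reference activator.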 The settings on record: NCI-H358 eGFP-delta133p53alpha fluorescence, 24 h; activation: active compounds read high. In a few lines:
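NCI-H358 cells pre-induced 24 h with 10 ng/ml doxycycline for eGFP-delta133p53alpha, plated dox-free and exposed 24 h at 37C to titrated compounds. Fixed, Hoechst-stained; gated GFP peak intensity by laser scanning cytometry, normalized to DMSO (0%) and 57.5 uM 5-azacytidine (100%).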
With `O=C(O[C@H]1[C@@H]2C[C@@H]3OC[C@](O)([C@@H]1Cl)[C@H]2C(O[C@@H]1O[C@H](CO)[C@@H](O)[C@H](O)[C@H]1O)O3)c1ccc(O)c(O)c1` (stereo not given in full), the activation is -22.1%.

With `O=C(O)/C=C/c1cc2c(cc1O[C@@H]1O[C@H](CO)[C@@H](O)[C@H](O)[C@H]1O)OCO2`, the activation was 9.92%.

In the case of `CC1(C)OC(=O)CC(O)C2(C)C1CC(=O)C1(C)C2C(O)CC2(C)C(c3ccoc3)OC(=O)C3OC321` (stereo not given), the activation was -23.7%.

Regarding `C=C1CC[C@@H]2[C@](C)(CO[C@@H]3O[C@H](CO)[C@@H](O)[C@H](O)[C@H]3O)CCC[C@@]2(C)[C@@H]1CCC1=CCOC1=O`, the activation was 10.7%.

In the case of `CC1=C(CCC(C)O[C@@H]2O[C@H](CO)[C@@H](O)[C@H](O)[C@H]2O)C(C)(C)CCC1=O` (stereo not given in full), the activation was -16.8%.

As to `COC(=O)C1=COC(O[C@@H]2O[C@H](CO)[C@@H](O)[C@H](O)[C@H]2O)/C(=C\COC(=O)/C=C/c2ccccc2)C1CC(=O)OCCc1ccc(O)cc1` (stereo not given in full), the activation is -0.763%.

Consider `COc1cc(C(CO)C(OC2OC(CO)C(O)C(O)C2O)c2ccc(O)c(OC)c2)ccc1O` (stereo not given), for which the activation is 20.5%.

Regarding `COc1cc(N2CCOCC2)ccc1Nc1ncc(F)c(Nc2ccccc2NS(C)(=O)=O)n1`, the Potency is 9.53 µM (active).

On to `Nc1nc2c(cnn2CCCc2ccc(O)cc2)c2nc(-c3ccco3)nn12`, for which the activation is -11%.

As for `C=C1C(=O)OC[C@@H]1C/C=C(\C)CC1CC(C)C(=O)O1` (stereo not given in full), the Potency was 23.9 µM (active).

Turning to `C/C=C1/[C@H](O[C@@H]2O[C@H](CO)[C@@H](O)[C@H](O)[C@H]2O)OC=C(C(=O)OC)[C@H]1CC(=O)OCCc1ccc(OC(=O)C[C@@H]2C(C(=O)OC)=CO[C@@H](O[C@@H]3O[C@H](CO)[C@@H](O)[C@H](O)[C@H]3O)/C2=C/C)cc1`, the activation was -7.14%.

Turning to `O=C(O)CCc1nccc2c1[nH]c1ccccc12`, the activation is 8.93%.

On to `Cc1c(-c2ccc3c(c2)OCO3)oc2ccc(C(O)C(C)O)cc12` (stereo not given), for which the activation is -8.4%.

As for `C/C=C1\[C@H](OC2OC(COC3OC(CO)C(O)C(O)C3O)C(O)C(O)C2O)OC=C(C(=O)OC)[C@H]1CC(=O)OCCc1ccc(O)cc1` (stereo not given in full), the activation was -13%.

For `C[C@@H]1O[C@@H](O[C@H]2[C@H](OC(C#N)c3ccc(O)cc3)O[C@H](CO)[C@@H](O)[C@@H]2O)[C@H](O)[C@H](O)[C@H]1O` (stereo not given in full), the activation was -19.8%.

With `COc1cc(/C=C/C(=O)OC[C@H]2O[C@@H](OC3CC(C)=C(C(=O)O)C(C)(C)C3)[C@H](O)[C@@H](O)[C@@H]2O)cc(OC)c1O` (stereo not given in full), the activation was -16.8%.

As for `CC1CCC2(O1)C(C)(C)CC(O[C@@H]1O[C@H](CO[C@@H]3OC[C@](O)(CO)[C@H]3O)[C@@H](O)[C@H](O)[C@H]1O)CC2(C)O` (stereo not given in full), the activation is 1.79%.

Regarding `O=C(OC[C@H]1O[C@H](O[C@]2(CO)O[C@H](CO)[C@@H](O)[C@@H]2O)[C@H](O)[C@@H](O)[C@@H]1O)c1ccccc1`, the activation was 0.763%.

As to `CC1CCC2C(C(=O)O)=COC(O[C@@H]3O[C@H](CO)[C@@H](O)[C@H](O)[C@H]3O)C12` (stereo not given in full), the activation was -3.57%.

For `CC(C)CC1NC(=O)C2CC3(O)c4ccccc4NC3N2C1=O` (stereo not given), the activation is -9.92%.

Consider `O=C(NO)c1ccc(CC(=O)N(CCO)c2ccccc2)cc1`, for which the activation is -8.59% and 7.82%.

For the compound `COc1ccc(-c2ccc3c(N4CCOCC4C)nc(N4CCOCC4C)nc3n2)cc1CO` (stereo not given), the activation was 7.14%.

As for `N#Cc1cnc2c(Cl)cc(NCc3cn(CCN4CCCCCC4)nn3)cc2c1Nc1ccc(F)c(Cl)c1`, the Potency is 4.26 µM (active).

Regarding `O=C(c1ccc(C#Cc2cccc(F)c2)cn1)N1CC2CC2C1` (stereo not given), the activation was -1%.

Turning to `Fc1ccc(CN2CCC(Nc3ccc(C(F)(F)F)nn3)CC2)cc1F`, the activation is -6.21%.

For `C=C[C@H]1[C@H](O[C@@H]2O[C@H](CO)[C@@H](O)[C@H](OC(=O)/C=C/c3ccc(O)c(OC)c3)[C@H]2O)OC=C2C(=O)OCC[C@]21O`, the activation is -1.53%.

As for `CC1CCC2C(C(=O)O)=CC3(O)CC(C)(C)CC123` (stereo not given), the activation was -22.3%.

Consider `C/C=C1/CC2C(=O)Nc3cc(O)c(OC)cc3C(=O)N2C1` (stereo not given), for which the activation is -3.57%.

In the case of `O=C(/C=C/c1ccc(O)cc1)O[C@H]1[C@@H]2C=CO[C@@H](O[C@@H]3O[C@H](CO)[C@@H](O)[C@H](O)[C@H]3O)[C@@H]2[C@@]2(CO)O[C@@H]12`, the activation is -7.63%.

For the compound `COc1cc2c(cc1O)C1(Cc3ccc4c(c3C1=O)OCO4)N(C)CC2` (stereo not given), the activation was -7.63%.

As to `C[C@@H]1O[C@@H](O[C@H]2[C@@H]3C=CO[C@@H](O[C@@H]4O[C@H](CO)[C@@H](O)[C@H](O)[C@H]4O)[C@@H]3[C@@]3(CO)O[C@@H]23)[C@H](OC(=O)/C=C/c2ccc(O)c(O)c2)[C@H](O)[C@H]1O`, the activation is -5.34%.

Consider `CC1=C2C[C@H]3OC(=O)[C@H](O)[C@@]4(O)[C@@H](C)[C@@H](O)[C@H](O)C([C@@]2(C)[C@H](O)[C@@H](O)C1)[C@@]34C` (stereo not given in full), for which the activation is -11.5%.

On to `CC/C=C\C(O)C(O)C1=C(C)C(=O)C2(O1)C(=O)NC(OC)(C(=O)c1ccccc1)C2O` (stereo not given), for which the activation was 0.763%.

Take `C[C@@H](OC(=O)/C=C/c1ccc(O)cc1)C1=C[C@]2(C=C[C@@H]3C(C(=O)O)=CO[C@@H](O[C@@H]4O[C@H](CO[C@@H]5O[C@H](CO)[C@@H](O)[C@H](O)[C@H]5O)[C@@H](O)[C@H](O)[C@H]4O)[C@@H]32)OC1=O`: the activation was -5.34%.

Regarding `C[C@@H]1O[C@@H](O[C@H]2[C@H](O)[C@@H](O)[C@H](OC(=O)[C@]34CCC(C)(C)C[C@H]3C3=CCC5[C@@]6(C)CC[C@H](O[C@@H]7O[C@H](C(=O)O)[C@@H](O)[C@H](O)[C@H]7O)C(C)(C)C6CC[C@@]5(C)[C@]3(C)CC4)O[C@@H]2CO)[C@H](O)[C@H](O)[C@H]1O` (stereo not given in full), the activation is -9.16%.

Consider `CC1(C)CC[C@]2(CO[C@@H]3O[C@H](CO)[C@@H](O)[C@H](O)[C@H]3O)[C@@H](O)C[C@]3(C)C(=CCC4[C@@]5(C)CC[C@H](O[C@@H]6O[C@H](CO[C@@H]7O[C@H](CO[C@@H]8OC[C@@H](O)[C@H](O)[C@H]8O)[C@@H](O)[C@H](O)[C@H]7O)[C@@H](O)[C@H](O)[C@H]6O)C(C)(C)C5CC[C@]43C)[C@@H]2C1` (stereo not given in full), for which the activation was -2.68%.

`COc1cccc2cc3c(c(O[C@@H]4O[C@H](CO[C@@H]5O[C@H](CO)[C@@H](O)[C@H](O)[C@H]5O)[C@@H](O)[C@H](O)[C@H]4O)c12)C(C)OC3=O` (stereo not given in full): the activation was 3.57%.

As for `Cc1cc(N(C)C)ccc1-c1nc2ccc(-c3nc4ccc(N5CCN(C)CC5)cc4[nH]3)cc2[nH]1`, the Potency was 30.1 µM (active).

In the case of `CC1(C)C(O)CCC2(C)C1C(O)C=C1COC(=O)C12O` (stereo not given), the activation was 3.82%.

For `C(#Cc1nc2ncccc2nc1OCCN1CCCC1)c1ccccc1`, the Potency was 6.75 µM (active).
